Experimental data: publication PMC5540273 (PLoS ONE, 2017)

test system: T1, YSK4; settings: concentration: 1 μM,replicates: in singlicate; n = 1
T1 construct: gene MAP3K19
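Note: KINOMEscan kinase panel screen.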

SMILES | %Inh [%]
Cc1n[nH]c2cc(Nc3ccnc(Nc4cccc(CN5CCOCC5)c4)n3)ccc12 [GW682569] | 90
Cn1ccc2ncnc(Oc3ccc(NC(=O)Nc4ccnc(C(F)(F)F)c4)c(Cl)c3)c21 | 14
COC(=O)c1cccc(NC(=O)NC2CCN(c3ccnc(NCc4ccc(F)cc4)n3)CC2)c1 [GSK1379860] | 9
CCn1c(-c2nonc2N)nc2cncc(Br)c21 [SB-738004] | 99.7
C[C@@H]1CCN(C(=O)N2CCCC2)C[C@@H]1N(C)c1ncnc2[nH]ccc12 | 82
O=C(NOCC1CC1)c1cc(Br)c(F)c(F)c1Nc1ccc(I)cc1Cl | 0
C[C@@H](Oc1cc(-n2cnc3cc(-c4cnn(C)c4)ccc32)sc1C(N)=O)c1ccccc1Cl [GSK580432] | 97.8
CN(c1ccc2c(c1)nc(NCc1ccc(F)cc1)n2C)c1ccnc(Nc2ccc(CS(C)(=O)=O)cc2)n1.Cl [GW813244] | 99.3
NC(=O)Nc1sc(-c2ccc(F)cc2)cc1C(N)=O [GW789449] | 82
O=C(Nc1n[nH]c2cc(-c3ccco3)ccc12)C1CC1 [SB-737447] | 96.2
CCn1c(-c2nonc2N)nc2cncc(CNC3CCNCC3)c21.Cl [SB-747651] | 87
C[C@@H]1CNc2c(sc3ccc4nc(-c5ccc(O)cc5)ccc4c23)C(=O)N1 | 46
O=C(Nc1ccc(Oc2ccc3nc(NC(=O)C4CC4)cn3n2)c(F)c1)c1cccn(-c2ccccc2)c1=O | 0
CS(=O)(=O)c1cccc(CNc2nc(Nc3ccc4c(c3)[C@@H]3C[C@@H]4CNC3=O)ncc2C(F)(F)F)c1 | 98.5
COc1cccc(OC)c1C(=O)Nc1cccc(-c2nn3ccccc3c2-c2ccnc(Nc3cccc(F)c3)n2)c1 [GSK361065] | 0
OCCn1cc(-c2cnc3nnn(Cc4ccc5ncccc5c4)c3n2)cn1 | 0
CC(=O)Nc1ccc(-c2cc3ncnc(SCC(=O)O)c3s2)cc1 | 50
CCN1CCN(CCCC(=O)Nc2n[nH]c3nc(-c4ccc(O)cc4)c(Br)cc23)CC1 [SB-731579] | 85
O=C(Nc1cccc(Oc2ccc3nccn3n2)c1)Nc1cccc(C(F)(F)F)c1 | 96.1

SMILES | %Inh [%]
Nc1nccc(-c2ccc3c(N)n[nH]c3c2)n1 [GSK1034945] | 72
COc1cc2c(Nc3ccc(NC(=O)c4ccccc4)cc3)ncnc2cc1OCCCN1CCOCC1 [GSK301329] | 12
COC(=O)c1cccc(NC(=O)NC2CCN(c3ccnc(Nc4cc(OC)c(OC)c(OC)c4)n3)C2)c1 (stereo not shown) [GSK1379767] | 0
COC(=O)Nc1nc2cc(Oc3ccc(NC(=O)Nc4cc(C(F)(F)F)ccc4Cl)cc3)ccc2[nH]1.Cl [GW697465] | 84
COc1cc2ncn(-c3cc(OCC4CCCCC4)c(C(N)=O)s3)c2cc1OC [GSK204559] | 35
CCCC(=O)Nc1n[nH]c2ncccc12 [SB-601436] | 0
Cl.c1ccc(Oc2ccc(Nc3ccnc4cc(-c5ccc(CN6CCNCC6)o5)ccc34)cc2)nc1 [GW567142] | 30
C[C@@H]1CNc2c(sc3ccc4nc(-c5ccncc5)ccc4c23)C(=O)N1 | 56
CCOC(=O)N1CCC(n2cnc(-c3ccc(F)cc3)c2-c2ccnc(N)n2)CC1 [SB-219952] | 9
CC(=O)Nc1nc2cnc(Nc3cc(NC(=O)c4cccc(CC(C)(C)C#N)c4)ccc3C)nc2s1 | 40
Cn1ccc2ncnc(Oc3ccc(NC(=O)Nc4cnn(C(C)(C)C)c4)c(Cl)c3)c21 | 34
Cc1ccc(CC(=O)N2CCc3cc(-c4cn(C)c5ncnc(N)c45)ccc32)cc1 [GSK2634758] | 50
N#Cc1cccc(C(=O)NC2CCN(c3ccnc(Nc4ccc(F)cc4)n3)C2)c1 (stereo not shown) [GSK1379708] | 16
Cl.Nc1n[nH]c2cc(-c3ccccn3)ccc12 [GSK2189892] | 5
Cc1nnc(-c2ccc3occ(-c4ccc(S(C)=O)cc4)c3n2)o1 (stereo not shown) | 0
NC(=O)c1ccc(-c2cc3ncnc(SCC(=O)O)c3s2)cc1 | 63
Cc1cccc2c(-c3ccncc3)c(-c3ccc(F)cc3)nn12.Cl [GW461487] | 0
CC(=O)c1c(-c2ccncc2)[nH]c(-c2ccncc2)c1C [GW493036] | 78
